Screening data (PubChem BioAssay)
Yeast superoxide – yeast age-related superoxide inhibition as caloric restriction mimetic; 330,000 tested, 0.18% active; S. cerevisiae aged cells, superoxide DHE fluorescence; active compounds read low; superoxide response (% of plate mean), % at 10 µM;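 active = superoxide response under a set limit, about three screen SD below normal, cut at about 65% in these data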;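 also: yeast aged for seven days with compound at 30 °C before DHE staining; 100% = average MFI of all compound-treated wells on the plate with controls excluded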
MEX-5 binding – C. elegans MEX-5 TCR-2 RNA binding activity | activity score (negative = inhibition of binding), % at 10 µM | Q9XUB2 | AID 1832 | MEX-5/FITC-TCR2 RNA binding, fluorescence polarization; active compounds read low | 300,000 tested, 0.38% active;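 active = inhibition past about -25% in most replicates, and total fluorescence under double the plate's negative control median, limit read from the data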;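 also: 0% = DMSO and -100% = 5 µM competing unlabeled TCR2 RNA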
GLD-1 TGE inh – GLD-1-TGE RNA interaction inhibition (C. elegans); AID 2280; Q17339; inhibition, % at 5.96 µM; 320,000 tested, 0.44% active; purified GLD-1 + fluorescein TGE RNA, fluorescence polarization;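 active = percent inhibition above a per-plate cutoff, the plate mean of test compounds plus 3 SD, cut at about 30% in these data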;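 also: 0% = DMSO wells with GLD-1 and probe and 100% = wells lacking GLD-1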
MCL1-BIM inh – disrupts human MCL1 binding to BIM-BH3 peptide | Q07820 | GST-MCL1 / FITC-Bim-BH3 fluorescence polarization | inhibition, % at 10.9 µM | 320,000 tested, 0.68% active | AID 2057;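 active = inhibition above the mean inhibition of all tested compounds plus 3 SD, set per campaign, cut at about 40% in these data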;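 also: 0% = DMSO wells and 100% = unlabeled Bim-BH3 peptide control; higher means more loss of mP so more displacement of Bim peptide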
Target sequence (Q07820 whole entry, looked up): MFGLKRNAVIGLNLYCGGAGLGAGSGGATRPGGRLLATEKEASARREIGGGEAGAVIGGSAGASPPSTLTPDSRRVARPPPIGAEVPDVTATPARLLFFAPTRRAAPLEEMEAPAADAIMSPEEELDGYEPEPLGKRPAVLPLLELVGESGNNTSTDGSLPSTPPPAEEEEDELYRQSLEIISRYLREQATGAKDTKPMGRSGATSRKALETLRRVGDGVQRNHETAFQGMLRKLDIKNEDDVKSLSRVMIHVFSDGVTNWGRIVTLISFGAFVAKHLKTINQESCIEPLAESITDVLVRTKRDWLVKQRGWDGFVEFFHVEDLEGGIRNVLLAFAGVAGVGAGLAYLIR
LANA-H2A inh – blocks KSHV LANA binding to histone H2A/H2B. Q9QR71. cell-free LANA-H2A/H2B peptide, fluorescence polarization. inhibition, % (no concentration beside the values). 320,000 tested, 0.6% active. AID 2629; in the data active = inhibition mostly above about 10%, no sharp cut-off; inactive = mostly below about 6.7%
Bcl-xL primary – Bcl-xL (human) inhibition; Q07817; GST-Bcl-xL / FITC-Bim BH3 peptide fluorescence polarization; inhibition, % at 10.9 µM; 320,000 tested, 0.7% active;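 active = inhibition above the mean of all tested compounds plus 3 SD, cutoff set per campaign, cut at about 30% in these data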;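 also: 0% = DMSO wells and 100% = unlabeled Bim-BH3 peptide competitor; inhibitors lower millipolarization by displacing the labeled peptide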
Target sequence (Q07817 whole entry, looked up): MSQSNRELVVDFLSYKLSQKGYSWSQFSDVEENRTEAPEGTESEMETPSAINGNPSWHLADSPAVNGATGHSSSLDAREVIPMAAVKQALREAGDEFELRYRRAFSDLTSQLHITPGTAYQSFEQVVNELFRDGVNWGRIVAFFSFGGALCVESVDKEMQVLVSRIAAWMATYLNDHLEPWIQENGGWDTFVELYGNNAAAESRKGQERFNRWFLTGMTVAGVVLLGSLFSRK
Bcl-xL conf – counter-screen for MCL1 inhibitors: confirmation of human Bcl-xL inhibitors | shares compounds with MCL1-BIM inh | inhibition, % at 10.9 µM | GST-Bcl-xL / FITC-Bim BH3 peptide FP binding | 1,700 tested, 54% active;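 active = inhibition above a cutoff equal to the mean inhibition of all tested compounds plus 3 SD, cut at about 30% in these data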;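 also: 0% = DMSO wells and 100% = unlabeled Bim BH3 control peptide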
MCL1 inh confirm – MCL1-BIM-BH3 interaction inhibition, confirmation. GST-MCL1 / FITC-Bim-BH3 fluorescence polarization. inhibition, % at 10.9 µM. 1,700 tested, 61% active. shares compounds with MCL1-BIM inh. AID 2168;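 active = inhibition above the average of all tested compounds plus 3 SD, cut at about 40% in these data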;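 also: 0% = DMSO wells and 100% = unlabeled Bim-BH3 control peptide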
* hit, by the source's call. Compounds with a hit are over-represented: about 1.9% of the library has one in this group of screens.

Results for COc1cc(-c2nc(-c3ccccn3)no2)cc(OC)c1OC ?
Yeast superoxide: 103; MEX-5 binding: -1; GLD-1 TGE inh: 2; MCL1-BIM inh: 41*; LANA-H2A inh: -8; Bcl-xL primary: 5; Bcl-xL conf: 20; MCL1 inh confirm: 34

Results for O=C(NCc1ccc2[nH]c3c(c2c1)CCCC3)N1CCOCC1 ?
Yeast superoxide: 123; MEX-5 binding: -14; GLD-1 TGE inh: 40*; MCL1-BIM inh: 66*; LANA-H2A inh: 1; Bcl-xL primary: 64*; Bcl-xL conf: 53*; MCL1 inh confirm: 72*

Results for COc1cc(CNC(=O)c2cc3ccccc3oc2=O)cc(OC)c1OC ?
Yeast superoxide: 95; MEX-5 binding: -1; GLD-1 TGE inh: 5; MCL1-BIM inh: -2; LANA-H2A inh: 1; Bcl-xL primary: 2

How did CCOc1ccc(/C=C2\N=C(c3cccs3)OC2=O)cc1OC do in these assays?
Yeast superoxide: 113; MEX-5 binding: inconclusive; GLD-1 TGE inh: -1; MCL1-BIM inh: 1; LANA-H2A inh: -2; Bcl-xL primary: -2

Results for O=C(COC(=O)C1=NN(c2ccccc2)C(=O)CC1)Nc1ccc([N+](=O)[O-])cc1C(F)(F)F ?
Yeast superoxide: 93; GLD-1 TGE inh: 0; MCL1-BIM inh: -7; LANA-H2A inh: -3; Bcl-xL primary: -2

What do the screens show for `Cn1c(=O)c2c(nc(NCC3CCCC(CN)C3)n2Cc2ccc(Cl)cc2Cl)n(C)c1=O` (stereo unspecified)?
Yeast superoxide: 113; MEX-5 binding: 3; GLD-1 TGE inh: -2; MCL1-BIM inh: -3; LANA-H2A inh: 2; Bcl-xL primary: 6

Results for Cc1ccc(N=Cc2cc(Cc3ccccc3Cl)cc([N+](=O)[O-])c2O)c(O)c1 ?
Yeast superoxide: 90; MEX-5 binding: -10; GLD-1 TGE inh: -3; MCL1-BIM inh: 47*; LANA-H2A inh: 2; Bcl-xL primary: 44*; Bcl-xL conf: 7; MCL1 inh confirm: 47*

What do the screens show for `Cc1ccc(Cl)cc1NC(=O)c1ccccc1OCC(=O)N1CCOCC1`?
Yeast superoxide: 84; MEX-5 binding: 0; GLD-1 TGE inh: 7; MCL1-BIM inh: 63*; LANA-H2A inh: -2; Bcl-xL primary: -4; Bcl-xL conf: 7; MCL1 inh confirm: 13

What do the screens show for `Cc1ccc(Cl)cc1NC(=O)Nc1cccs1`?
Yeast superoxide: 109; MEX-5 binding: 2; GLD-1 TGE inh: 1; MCL1-BIM inh: 3; LANA-H2A inh: -5; Bcl-xL primary: 2

What do the screens show for `COc1cccc2c(N/N=C/c3ccc(O)c(O)c3)cc(C)nc12`?
Yeast superoxide: 97; MEX-5 binding: -6; GLD-1 TGE inh: 7; MCL1-BIM inh: 41*; LANA-H2A inh: -5; Bcl-xL primary: 19; Bcl-xL conf: 51*; MCL1 inh confirm: 73*

Results for CCc1cccc2cc3c(N)c(C(=O)Nc4ccc(S(=O)(=O)N5CCCC5)cc4)sc3nc12 ?
Yeast superoxide: 112; MEX-5 binding: -24; GLD-1 TGE inh: 61*; MCL1-BIM inh: 94*; LANA-H2A inh: -386; Bcl-xL primary: 104*; Bcl-xL conf: 43*; MCL1 inh confirm: 67*

Results for Clc1ccc(-c2nnc3sc(-c4ccc(Br)o4)nn23)c(Cl)c1 ?
Yeast superoxide: 105; MEX-5 binding: -4; GLD-1 TGE inh: -1; MCL1-BIM inh: 5; LANA-H2A inh: -6; Bcl-xL primary: 0

How did C/C(=N\Nc1ncnc2sc(C)c(C)c12)c1ccccn1 do in these assays?
Yeast superoxide: 36*; MEX-5 binding: inconclusive; GLD-1 TGE inh: 25; MCL1-BIM inh: 101*; LANA-H2A inh: 0; Bcl-xL primary: 101*; Bcl-xL conf: active; MCL1 inh confirm: active

Results for COc1ccc(NC(=O)Cn2c(=O)oc3ccccc32)cc1 ?
Yeast superoxide: 103; MEX-5 binding: -1; GLD-1 TGE inh: 1; MCL1-BIM inh: 4; LANA-H2A inh: -5; Bcl-xL primary: 0

Results for O=C(CN1CCCC1c1ccc2c(c1)OCCO2)NC(=O)Nc1ccccc1 (stereo unspecified) ?
Yeast superoxide: 105; GLD-1 TGE inh: 2; MCL1-BIM inh: -4; LANA-H2A inh: -44; Bcl-xL primary: -3

Results for CC(=O)Nc1ccc(S(=O)(=O)Nc2ccc(Nc3ccccc3)cc2)cc1 ?
Yeast superoxide: 98; MEX-5 binding: -5; GLD-1 TGE inh: 7; MCL1-BIM inh: 2; LANA-H2A inh: 0; Bcl-xL primary: 5

Results for CCOc1cc(N2CCOCC2)c(OCC)cc1NC(=O)C(C)C ?
Yeast superoxide: 97; MEX-5 binding: 0; GLD-1 TGE inh: -6; MCL1-BIM inh: -5; LANA-H2A inh: -2; Bcl-xL primary: -1

What do the screens show for `O=S(=O)(c1cccs1)N1CN(Cc2ccco2)c2nc3ccccc3nc21`?
Yeast superoxide: 98; MEX-5 binding: -6; GLD-1 TGE inh: 140*; MCL1-BIM inh: 172*; LANA-H2A inh: 12; Bcl-xL primary: 156*; Bcl-xL conf: 25; MCL1 inh confirm: 24

How did CC(=O)OCC1=C(C(=O)O)N2C(=O)C(NC(=O)c3ccc(COc4ccc(Cl)cc4)o3)C2SC1 (stereo unspecified) do in these assays?
Yeast superoxide: 100; MEX-5 binding: 1; GLD-1 TGE inh: 0; MCL1-BIM inh: 24; LANA-H2A inh: 0; Bcl-xL primary: 7

What do the screens show for `O=C(C[C@@H]1C/C=C/CC[C@@H](Cc2ccc(F)cc2)C(=O)OC[C@H](Cc2ccccc2)NC1=O)N[C@H](CO)Cc1ccccc1`?
Yeast superoxide: 95; GLD-1 TGE inh: 2; LANA-H2A inh: -1

How did O=c1c2cc(Br)ccc2nc(-c2ccc([N+](=O)[O-])cc2)n1O do in these assays?
Yeast superoxide: 87; MEX-5 binding: 0; GLD-1 TGE inh: 2; MCL1-BIM inh: 6; LANA-H2A inh: 2; Bcl-xL primary: 8

Results for CC(C)CCC(=O)N1CCC(N2CCC(C(=O)NCc3ccccn3)CC2)CC1 ?
Yeast superoxide: 90; MEX-5 binding: -5; GLD-1 TGE inh: 6; MCL1-BIM inh: 7; LANA-H2A inh: 4; Bcl-xL primary: 16

Results for O=Cc1ccc2noc(-c3ccc(F)cc3)c2c1 ?
Yeast superoxide: 108; MEX-5 binding: inconclusive; GLD-1 TGE inh: 103*; MCL1-BIM inh: 106*; LANA-H2A inh: 4; Bcl-xL primary: 101*; Bcl-xL conf: 123*; MCL1 inh confirm: 163*

How did CC(C)(C)OC(=O)C[C@H]1C/C=C\C[C@H](CC(=O)NCCO)C(=O)NC[C@@H](c2ccccc2)OC1=O do in these assays?
Yeast superoxide: 107; GLD-1 TGE inh: 7; LANA-H2A inh: 11
